In PubChem BioAssay (NCI) one finds growth inhibition data, which are given here for 18 compounds.

This is part of a sample that, as a whole, favours compounds with a hit. Of some 79,000 tested, about 15% had one in any assay. Calls of active or inactive are those of the source. Cut-off read from the data, not from the text of the source: active = growth inhibition above about 70%; inactive = the rest.

A short description of the test: NCI Yeast Anticancer Drug Screen. Data for the bub3 strain (AID 167). Particulars: S. cerevisiae bub3 mutant strain, at 50.0 µM, active compounds read high. In short, it runs like this: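 Yeast carrying a defined mutation is treated with each compound, and growth is compared with that of vehicle-exposed cells to give inhibition.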
Regarding `c1ccc(N2C3Sc4ncccc4C2Sc2ncccc23)cc1`, the growth inhibition is -1.05% (inactive).

As for `O=C(O)CSC(CC(=O)O)C(=O)O` (stereo not drawn), the growth inhibition is 21.6% (inactive).

Turning to `CC(=O)C(CCN(C)C)(c1ccccc1)C1CCCCC1` (stereo not drawn), the growth inhibition is -10.5% (inactive).

For the compound `Cc1ccc(S(=O)(=O)Nc2ccccc2-c2nc3ccc([N+](=O)[O-])cc3c(=O)o2)cc1`, the growth inhibition is 11.8% (inactive).

As to `Nc1nc(N)nc(-c2ccccc2N)n1`, the growth inhibition is -22.8% (inactive).

Take `COC1OC(COC(=O)c2ccc([N+](=O)[O-])cc2)C(O)C1SC#N` (stereo not drawn): the growth inhibition was 13.2% (inactive).

Regarding `Cc1cccc(Cl)c1NC(=O)C(Cl)Cl`, the growth inhibition was 17.3% (inactive).

With `Cc1cc(S(=O)(=O)Nc2nnc3cc(C(F)(F)F)cc(C)n23)c(S)cc1Cl`, the growth inhibition is -19.9% (inactive).

Regarding `SC1c2ccccc2-c2ccccc21`, the growth inhibition is -30.2% (inactive).

Regarding `Cc1cc(N(CCC#N)CCC#N)ccc1/C=C(\NC(=O)/C=C/c1ccccc1)C(=O)Nc1ccc(Cl)cc1`, the growth inhibition is 3.9% (inactive).

For the compound `COc1cc(C(c2c(O)c3ccccc3oc2=O)N2CCCC2)cc(OC)c1OC` (stereo not drawn), the growth inhibition was -0.3% (inactive).

Consider `O=C(O)CCC(NC(=O)/C(=C/c1ccccc1)NC(=O)c1ccccc1)C(=O)O` (stereo not drawn), for which the growth inhibition was 18.2% (inactive).

For the compound `O=[N+]([O-])c1ccc(-c2ccncc2)cc1`, the growth inhibition was -18.1% (inactive).

Take `C=CCOc1ccc2cc(Br)ccc2c1`: the growth inhibition is 4.4% (inactive).

Turning to `CSCCC(N)C(=O)NCCS(=O)(=O)O` (stereo not drawn), the growth inhibition is 17.1% (inactive).

As for `CCOC(=O)CN(C)C#N`, the growth inhibition was -31.6% (inactive).

Turning to `CNC(=O)n1cnc2ccccc21`, the growth inhibition is 60% (inactive).

On to `CCCCCCCCC/C=C1\CCC(CN2CCOCC2)C1=O` (stereo not drawn), for which the growth inhibition was 88.8% (active).
